Screening data as filed in PubChem BioAssay.
HP1b chromo inh – HTS for Inhibitors of HP1-beta Chromodomain Interactions with Methylated Histone Tails. Chromobox protein homolog 1 (Homo sapiens), P83916. AlphaScreen HP1-beta / biotin-H3K9me3 peptide binding. Potency, µM (doses to about 114 µM), actives largely listed as inhibitors. hit rate 0.56% among 390,000. AID 540317, 2011; note: nearly all actives have a fitted effect of over 70% in size
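AlphaScreen: HP1-beta (50 nM) preformed 30 min with biotin-H3(1-18)K9me3 peptide (50 nM) in PBS pH 7.4, 0.01% Tween-20. Compound added for 30 min at RT, then streptavidin donor/nickel chelate acceptor beads (10 ug/mL) for 30 min.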
VDR inh – Inhibitors of the vitamin D receptor (VDR): qHTS; Vitamin D3 receptor (Homo sapiens), P11473; VDR-SRC2-3 peptide fluorescence polarization, 2 h; Potency, µM, usual class: inhibitors; hit rate 0.93% among 400,000; AID 504847, 2011
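Inhibition of the VDR/SRC2-3 peptide interaction is quantified by fluorescence polarization. Compounds (23 nl, pintool) incubate with the reagents for 2 hours at ambient room temperature.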
PLK1 PBD block – qHTS for Inhibitors of PLK1-PDB (polo-like kinase 1 - polo-box domain): Primary Screen | Serine/threonine-protein kinase PLK1 (Homo sapiens), P53350 | Plk1 PBD binding of FITC phosphopeptide, fluorescence polarization | Potency, µM, usual class: inhibitors | hit rate 2.8% among 360,000; note: series mostly up to about 57 µM; nearly all actives have a fitted effect of over 65% in size
L3MBTL1 inh – qHTS Assay for the Inhibitors of L3MBTL1; hit rate 0.66% among 230,000; AID 485360, 2010; AlphaScreen L3MBTL1–H3K9me1 peptide binding; Lethal(3)malignant brain tumor-like protein 1 (Homo sapiens), Q9Y468; Potency, µM (top dose mostly 57.1 µM), hits mostly inhibitors; note: nearly all actives have a fitted effect of over 60% in size
Target sequence (Q9Y468 whole entry, looked up): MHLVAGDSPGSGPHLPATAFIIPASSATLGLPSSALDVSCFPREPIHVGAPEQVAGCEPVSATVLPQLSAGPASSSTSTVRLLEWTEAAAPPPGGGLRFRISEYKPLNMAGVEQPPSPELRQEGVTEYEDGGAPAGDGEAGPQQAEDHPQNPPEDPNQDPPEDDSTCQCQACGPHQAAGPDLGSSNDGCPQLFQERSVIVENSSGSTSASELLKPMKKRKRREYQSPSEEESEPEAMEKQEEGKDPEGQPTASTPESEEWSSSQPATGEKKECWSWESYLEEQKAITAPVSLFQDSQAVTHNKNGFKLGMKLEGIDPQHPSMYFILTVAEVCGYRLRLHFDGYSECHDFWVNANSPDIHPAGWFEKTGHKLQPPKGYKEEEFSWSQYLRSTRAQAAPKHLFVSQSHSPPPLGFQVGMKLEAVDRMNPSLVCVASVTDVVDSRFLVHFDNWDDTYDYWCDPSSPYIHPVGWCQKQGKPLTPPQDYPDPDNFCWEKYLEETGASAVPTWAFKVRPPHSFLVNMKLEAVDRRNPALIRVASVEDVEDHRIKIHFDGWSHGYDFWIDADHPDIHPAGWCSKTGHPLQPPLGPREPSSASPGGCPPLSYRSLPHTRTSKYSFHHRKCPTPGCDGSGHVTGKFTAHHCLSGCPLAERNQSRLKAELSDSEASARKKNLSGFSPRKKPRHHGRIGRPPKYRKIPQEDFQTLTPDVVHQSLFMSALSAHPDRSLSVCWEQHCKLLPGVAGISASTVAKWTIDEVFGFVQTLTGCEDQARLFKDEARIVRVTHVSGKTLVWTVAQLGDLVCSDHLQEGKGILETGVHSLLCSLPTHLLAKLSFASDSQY
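AlphaScreen assay: L3MBTL1 (50 nM final) was preincubated 30 min at room temperature with biotinylated H3(1-15)K9me1 peptide (75 nM final), then 30 min with library compounds; streptavidin donor and nickel chelate acceptor beads (10 ug/mL final) added, 30 min dark.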
BAZ2B inh – qHTS Assay for Inhibitors of BAZ2B | AlphaScreen BAZ2B-H3K14Ac peptide displacement | Potency, µM (titrated, usually from 114 µM), actives largely listed as inhibitors | hit rate 4.4% among 360,000 | AID 504333, 2011; note: nearly all actives have a fitted effect of over 60% in size
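AlphaScreen displacement of biotin-H3(5-23)K14Ac peptide (50 nM final) from BAZ2B (50 nM final) in PBS pH 7.4, 0.01% Tween-20; complex preformed 30 min RT, then compounds (top 110 uM) 30 min RT, beads 20 min dark.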
JMJD2A Tudor – qHTS Assay for Inhibitors of JMJD2A-Tudor Domain | AID 504339, 2011 | hit rate 4.4% among 390,000 | AlphaScreen JMJD2A-Tudor / H3K4me3 peptide binding | Potency, µM (titrated, usually from 114 µM), actives largely listed as inhibitors; note: nearly all actives have a fitted effect of over 50% in size
JMJD2E confirm – Confirmation qHTS Assay for Inhibitors of Human Jumonji Domain Containing 2E (JMJD2E) | shares compounds with JMJD2A Tudor | Recombinant JMJD2E, FDH-coupled NADH fluorescence (FDH is formaldehyde dehydrogenase) | Potency, µM (titrated, usually from 56.8 µM), most hits filed as inhibitors | hit rate 93% among 140
FDH counter – Counterscreen for JMJD2E Inhibitors: qHTS Assay for Inhibitors of Formaldehyde Dehydrogenase (FDH). shares compounds with JMJD2A Tudor. hit rate 10% among 140. Potency, µM (titrated, usually from 56.7 µM), most hits filed as inhibitors. AID 2680, 2010. FDH enzyme assay, NADH fluorescence kinetic
G9a inh – qHTS Assay for Inhibitors of Histone Lysine Methyltransferase G9a: Hit Confirmation | shares compounds with JMJD2A Tudor | G9a H3K9 monomethylation, AlphaScreen, 2 h | Potency, µM, most hits filed as inhibitors | hit rate 89% among 370; note: nearly all actives have a fitted effect of over 65% in size
RGS4 confirm – qHTS for Inhibitors of Regulator of G Protein Signaling(RGS) 4: Hit Validation. shares compounds with JMJD2A Tudor. RGS4 GAP activity, Transcreener GDP fluorescence polarization. Potency, µM, actives largely listed as inhibitors. hit rate 80% among 25. AID 602388, 2012
Numbers stand for hits; n = inactive; u = inconclusive; x = no result given; [ ] = another dose, or the depositor's remark. Sampled rows, rich in hits. Any-hit rate of the full collection: about 6.9%. Calls come from the whole dose curve; as a rule, active = well fitted curve in the direction sought with a large enough effect; inconclusive = small, poorly fitted or top-dose-only effect, or another doubt; inactive = no such curve, though single readings can be large; an effect the other way counts as inactive or inconclusive.

SMILES	HP1b chromo inh	VDR inh	PLK1 PBD block	L3MBTL1 inh	BAZ2B inh	JMJD2A Tudor	G9a inh	others
COCc1cc(CN2CCCC2)c(O)c2ncccc12	n	n	n	10µM	3.2µM	8.9µM	x	JMJD2E confirm=7.9µM;FDH counter=n
CC(=O)c1ccccc1OCCOc1ccccc1C(C)=O	n	n	n	n	n	n	x
Cc1ccc(NC(=O)NNC(=O)CN2C(=O)COc3ccccc32)cc1	n	n	n	x	n	n	x
CCn1nnnc1NCc1ccc(N2CCCC2)cc1	u	u	3.8µM	n	n	20µM	10
COC(=O)[C@@]12C[C@@H](CC(=O)N3CCN(C(=O)c4ccco4)CC3)C(=O)N(CCc3ccc(OC)c(OC)c3)C1=CCC(C)(C)C2	x	x	n	x	x	x	x
CCN(CC)S(=O)(=O)c1cccc(-c2n[nH]c(=S)n2/N=C/c2ccc(OC)cc2)c1	n	n	n	n	n	u	x
COCCNc1nc(-c2ccccc2F)c2sc(-c3ccccc3)cc2n1	x	x	n	x	x	x	x
COCc1c(C(=O)N2CCN(Cc3nc4ccccc4s3)CC2)oc2ccccc12	n	n	n	n	u	n	4
O=C(CSC1=NCCS1)N1CCc2ccccc21	n	n	n	x	n	n	1.6
CCN(CC)S(=O)(=O)c1ccc2c(c1)N(CC(=O)N1CCN(c3ccc(Cl)cc3)CC1)C(=O)CO2	n	n	x	x	n	n	x
Cc1cccc(NC(=O)C2SC(=Nc3c(C)cccc3C)C(C(=O)N3CCOCC3)=C2N)c1 (stereo not drawn)	n	u	n	n	n	u	16
CN(C(=O)CSc1nc2[nH]ncc2c(=O)[nH]1)c1ccccc1	n	n	n	n	n	n	x
COc1ccc(OC)c(Nc2nc(=O)c3cccnc3s2)c1	u	45µM	6.7µM	n	56µM	18µM	0.45
O=C(CSc1ncn[nH]1)c1cccc([N+](=O)[O-])c1	n	u	u	n	n	28µM	x	JMJD2E confirm=10µM;FDH counter=0.89µM
COc1ccc(N2CCC(CNS(=O)(=O)c3cccc(C(F)(F)F)c3)C2)cc1 (stereo not drawn)	u	n	n	u	10µM	40µM	0.45
Cc1cc2c(s1)c1cnn(Cc3cccc(C)c3F)c(=O)c1n2C	x	x	x	x	x	n	x
CCc1cccc(C)c1NC(=O)c1cccc(N(C)C)c1	n	n	n	n	89µM	n	8.9
Cc1ccc(C(=O)OCc2nc3ccsc3c(=O)[nH]2)o1	n	n	n	n	n	n	x
CCOC(=O)c1ccc(NC(=O)CSc2nnc(CNc3ccc(C)cc3)n2C)cc1	n	n	n	n	n	n	x
COc1ccc(N2CCC(CNC(=O)Nc3ccc(C)c(C)c3)C2)cc1 (stereo not drawn)	u	n	n	n	40µM	25µM	2.5
Cc1ccc(CNc2ccc3c(c2)ncn3C)cc1	n	n	n	n	u	u	8.9
CCN(CC)c1ccc(NC(=O)CN2CCN(CC(=O)Nc3ccccc3F)CC2)cc1	n	n	n	n[11.4 µM]	u	u	6.3
CCn1c(O)c(C=Nc2ccccc2)sc1=S	n	n	n	x	n	n	x
COc1ccc2sc3cccc(NCCN(C)C)c3c(=O)c2c1	x	x	n	x	x	x	x
Cc1cc(C)cc(N2C(=O)CC(Sc3ncn[nH]3)C2=O)c1 (stereo not drawn)	u	n	24µM	n	n	u	x	JMJD2E confirm=6.3µM;FDH counter=0.28µM
SMILES	HP1b chromo inh	VDR inh	PLK1 PBD block	L3MBTL1 inh	BAZ2B inh	JMJD2A Tudor	G9a inh	others
Cc1ccc(CNC(=O)CN(c2cc(C)cc(C)c2)S(=O)(=O)c2c(C)noc2C)cc1	n	n	x	x	x	n	x
Cc1ccc(NC(=S)N2CCN(c3ncccn3)CC2)c(C)c1	n	n	n	n	n	n	x
O=C(Nc1cccc2c1CCCC2)c1cc(C2CCCCN2C(=O)OCCF)on1 (stereo not drawn)	x	x	n	x	x	x	x
COc1ccc(-c2noc(CSCC(=O)Nc3ccc(C)cc3Br)n2)cc1OC	n	n	x	x	n	n	x
Cc1cc2cc(C(c3nnnn3Cc3ccco3)N3CCc4ccccc43)c(=O)[nH]c2cc1C (stereo not drawn)	n	n	n	n	u	u	x	RGS4 confirm=6.7
CCOc1ccc(NC(=O)NCC2CCN(c3ccc(OC)cc3)C2)cc1 (stereo not drawn)	n	n	n	x	n	n	1.1
Nc1c2c(nc3cccc(Cl)c13)N(c1ccccc1)CC2	n	n	n	x	n	n	x
CN(C)CCOC(=O)COc1ccc(Cl)cc1	n	n	n	n	n	n	x
COc1ccc(N2CCN(CC(=O)Nc3cc(C)on3)CC2)cc1	u	n	n	n	20µM	2.8µM	1.6
COc1cccc(-c2nc(S(=O)(=O)c3ccc(C)cc3)c(N3CCCCCC3)o2)c1	n	n	x	x	u	n	x
CC(C)Oc1ccc(CNC(=O)c2cc3ccccn3n2)cc1	n	n	x	x	n	n	x
NC(=O)c1ccc(-n2nnnc2SCC(=O)c2ccc(O)c(O)c2)cc1	n	n	n	u	u	u	x	JMJD2E confirm=7.9µM;FDH counter=n
COc1ccc(N2CCC(CNC(=O)Nc3ccc(OC)cc3OC)C2)cc1 (stereo not drawn)	n	n	n	u	40µM	45µM	2.5
COc1ccccc1Nc1ncc(-c2cccs2)s1	u	u	u	n	u	u	x	RGS4 confirm=u
CCCn1c(=N)c(C(=O)NC(C)c2ccccc2)cc2c(=O)n3ccccc3nc21 (stereo not drawn)	n	n	x	x	n	n	x
